This is a sample that favours compounds with a hit; in the whole collection about 3.6% have one here.
Mtb FBA inh = inhibits M. tuberculosis FBA enzyme; actives 2.3% (n = 360,000); inhibition, % at 1 µM; P9WQA3; AID 588726; purified M. tuberculosis FBA, fluorescence read-out; in the data active = inhibition above about 27%;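 also: 0% = vehicle and 100% = reference inhibitor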
Target sequence (P9WQA3 whole entry, looked up): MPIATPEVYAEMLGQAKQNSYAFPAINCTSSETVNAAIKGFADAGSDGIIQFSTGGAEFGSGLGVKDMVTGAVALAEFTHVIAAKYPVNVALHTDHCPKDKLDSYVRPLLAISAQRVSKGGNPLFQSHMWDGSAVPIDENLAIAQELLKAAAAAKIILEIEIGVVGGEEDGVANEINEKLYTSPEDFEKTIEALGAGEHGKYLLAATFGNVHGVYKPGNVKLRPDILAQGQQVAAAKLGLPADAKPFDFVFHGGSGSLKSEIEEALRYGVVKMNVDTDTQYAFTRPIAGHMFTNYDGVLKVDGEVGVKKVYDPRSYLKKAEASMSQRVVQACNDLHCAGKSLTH
Mtb hypoxia inh = reduces hypoxia-regulated biosensor signal in M. tuberculosis | actives 0.1% (n = 300,000) | AID 1159583 | M. tuberculosis hypoxia-regulated fluorescent reporter, fluorescence | fluorescence inhibition, % (no concentration beside the values); in the data active = fluorescence inhibition mostly above about 23%, no sharp cut-off; inactive = mostly below about 17%
Mtb bLac sens = beta-lactam sensitization of Mtb H37Rv | M. tuberculosis H37Rv growth with meropenem, percent inhibition | inhibition, % at 25 µM | actives 0.27% (n = 330,000); call rule not given here;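 also: growth measured after seven days incubation then overnight dye step; 0% = bacteria only wells and 100% = bacteria with antibiotic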
GDH-TPI counter = inhibits GDH-TPI coupling enzymes, artifact for Mtb FBA screen | GDH-TPI coupled enzyme counterscreen, NADH absorbance | inhibition, % at 4.8 µM | actives 1.2% (n = 360,000); in the data active = inhibition above about 30%;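 also: 0% = DMSO wells and 100% = wells lacking the enzyme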
DUSP3 inh = inhibitors of human VHR1 phosphatase (DUSP3). actives 0.52% (n = 290,000). P51452. inhibition, % at 13.3 µM. recombinant VHR phosphatase, pNPP absorbance; in the data active = inhibition above about 50%
Target sequence (P51452 whole entry, looked up): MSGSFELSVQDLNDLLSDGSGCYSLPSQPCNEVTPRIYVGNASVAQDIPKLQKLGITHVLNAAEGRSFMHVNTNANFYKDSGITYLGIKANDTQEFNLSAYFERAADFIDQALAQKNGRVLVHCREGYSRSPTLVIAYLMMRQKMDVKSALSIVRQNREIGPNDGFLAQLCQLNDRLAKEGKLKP
Numbers without * were called inactive; ? = inconclusive; · = not tested or not shown; + = active, no number.

SMILES	Mtb FBA inh	Mtb hypoxia inh	Mtb bLac sens	GDH-TPI counter	DUSP3 inh
Cc1ccc(-c2nc3ccccc3nc2Cl)cc1	1	4	6	2	22
CCCCNc1c(-c2ccc(OC)c(Sc3ccc(OC)cc3)c2)nc2ccccn12	28*	·	69	14	·
COc1ccc(-c2cnnc(N/N=C/c3ccc(O)c(OC)c3)n2)cc1	-1	·	3	55*	34
N#Cc1cc2c(=O)n3ccccc3nc2n(Cc2ccco2)c1=NC(=O)c1ccco1	168*	-6	-1	16	19
C=CCN1C=CC(=O)[C@@H](OC(=O)Nc2ccc(Br)cc2)[C@H]1c1ccccc1Br	4	·	·	33*	·
CS(=O)(=O)Nc1ccc(C2=NN(S(=O)(=O)c3ccccc3)C(c3cccs3)C2)cc1 (stereo unspecified)	-4	-11	-4	6	8
CS(=O)(=O)c1ccc(-c2sc3ccccc3c2C#CCCO)cc1	17	5	24	32*	·
CC1CN(C(C)CO)C(=O)c2cccc(NC(=O)Nc3ccc4c(c3)OCO4)c2OC1CN(C)Cc1ccc(-c2ccccc2)cc1 (stereo unspecified)	·	9	·	·	·
COc1ccc(C(=O)C(C#N)=NNc2cccc([N+](=O)[O-])c2)cc1	·	14	·	·	·
CC1CCCCN1CCCNC(=O)CN1C(=O)CSc2ccc(S(=O)(=O)N3CCOCC3)cc21 (stereo unspecified)	3	4	-1	-4	50*
CC1CN(C(C)CO)C(=O)c2cc(NC(=O)Cc3cn(C)c4ccccc34)ccc2OC1CN(C)S(=O)(=O)c1ccc(F)cc1 (stereo unspecified)	·	6	·	·	·
CC(=O)c1c(C)[nH]c(C(=O)OCc2ccc([N+](=O)[O-])cc2)c1C	-1	2	-7	-1	52*
Nc1nonc1-c1nc2ccccc2n1CC(=O)N/N=C/c1ccc(-c2ccccc2C(=O)O)o1	2	·	-2	42*	19
CCCCC(NC(=O)CCc1c(C)c2cc3c4c(oc3c(C)c2oc1=O)CCCC4)C(=O)O (stereo unspecified)	8	6	-3	18	58*
CN1CCN(CCCNC(=O)c2ccc3c(c2)N(Cc2ccc(F)cc2)CCS3)CC1	159*	7	-6	7	16
O=C(N/N=C/C(Br)=C/c1ccccc1)C(O)c1ccccc1 (stereo unspecified)	0	·	1	43*	24
Cc1ccc(N/C=C(\C#N)c2ccc(OCCCF)cc2)cc1	1	-4	88	41*	16
CCNC(=O)Nc1ccc2c(c1)c(=O)n(C)n2CC=C(C)C	173*	·	·	4	·
CNC(=O)C1OC(n2cnc3c(NCc4cccc(I)c4)nc(Cl)nc32)C(O)C1O (stereo unspecified)	·	4	·	·	·
Cn1nc(C(C)(C)C)cc1C(=O)Nc1nc2c(s1)C(=O)CC(C)(C)C2	7	8	3	40*	15
CCCOc1ccc(C(=O)c2nc3c(n2O)CCCCC3)cc1	-1	3	95	31*	16
CC1(C)Nc2ccccc2C(=O)N1NC(=O)c1ccccc1	11	3	3	8	-10
Cc1nn(C)c(C)c1S(=O)(=O)N(CC(=O)NCCCN1CCC(C)CC1)c1ccc(C(C)C)cc1	3	2	2	8	56*
CC1(C)CC(=O)c2sc(NC(=O)C3CC3)nc2C1	-1	6	-5	12	-4
COc1cccc(C(=O)NCC(=O)N2CCC3(CC2)NCCc2[nH]cnc23)c1OC	7	2	-2	51*	-14
SMILES	Mtb FBA inh	Mtb hypoxia inh	Mtb bLac sens	GDH-TPI counter	DUSP3 inh
Cc1ccc(-c2cc(C(=O)O)c3sc(N4CCCCC4)nc3n2)cc1	163*	2	3	14	5
O=c1[nH]c(=S)c2ncn(-c3ccccc3)c2[nH]1	2	5	-6	31*	27
O=C(C(=C([O-])c1ccccc1)[n+]1ccccc1)c1ccc([N+](=O)[O-])cc1	·	4	·	·	·
CC1CCN(C(=O)CSc2nc(N)c3c4c(sc3n2)CN(C)CC4)CC1	31*	5	·	11	19
O=C(CCN1C(=O)S/C(=C/c2ccccc2)C1=O)Nc1ccc(C(=O)O)c(O)c1	-1	·	95	25	-26
COc1ccc(-c2cc(=O)oc3cc(OCc4nn[nH]n4)ccc23)cc1	2	2	-3	36*	-4
CCCCNc1c(-c2ccc(SC(C)CC)cc2)nc2cnccn12 (stereo unspecified)	40*	·	100	19	·
NS(=O)(=O)c1ccc(CCNC(=O)c2cc(-c3ccccc3)nc3ccccc23)cc1	2	5	4	7	5
CCOCCC(=O)Nc1ccc2c(c1)c(=O)n(C)n2-c1ccccc1F	181*	·	·	12	·
O=C(NCCc1ccc(F)cc1)c1coc(=O)c(Br)c1	17	11	-1	21	10
O=C(NC(Cc1c[nH]c2ccccc12)C(=O)NN=Cc1cccnc1)c1cccs1 (stereo unspecified)	·	-11	·	·	·
CN1CCc2c(C#N)c(N3CCCCC3)nc(NCc3ccccc3)c2C1	5	6	-9	8	36
Cc1oc(-c2ccccc2F)nc1CS(=O)(=O)CC(=O)NCCN1CCCC1	0	-7	1	-3	53*
CS(=O)(=O)Nc1ccc(C2=NN(C(=O)c3ccco3)C(c3cccc(F)c3)C2)cc1 (stereo unspecified)	3	-2	3	31*	12
COc1ccccc1NS(=O)(=O)c1cccc(C(=O)NN=Cc2ccc(NC(C)=O)cc2)c1	·	2	·	·	·
CC(=NNS(=O)(=O)c1ccc(C)cc1)[C@H]1C[C@@H]1c1ccccc1	·	1	·	·	·
COc1cc(C2CC=C(C(=O)O)C(c3ccc(F)cc3)N2S(=O)(=O)c2ccc(C)cc2)cc(OC)c1OC (stereo unspecified)	·	17	·	·	·
COc1ccc(OC)c(/C=N\NC(=O)c2ccc(-c3ccccc3)cc2)c1	8	·	3	10	26
CC(=O)OCC(=O)[C@@]12OC3(CCCC3)OC1CC1C3CCC4=CC(=O)C=C[C@]4(C)[C@@]3(F)C(O)C[C@@]12C (stereo partly specified)	·	-4	·	·	·
CC1COC(=O)C(Cc2ccc(F)cc2)CC=CCC(CC(=O)N(CCO)Cc2ccccc2)C(=O)N1 (stereo unspecified)	·	2	·	·	·
CC(C)=CCn1c2ccc(NC(=O)NCc3ccc(F)cc3)cc2c(=O)n1C	138*	·	·	5	·
C[C@@]12C(=O)N(Cc3ccco3)CC(=O)N1C1c3ccccc3OCC1C2c1ccccc1 (stereo partly specified)	·	0	·	·	·
O=C(CNC(=O)c1ccc2c(c1)OCCO2)NN=Cc1ccc(O)cc1O	·	0	·	·	·
CC(C)OC(=O)CCC(=O)Nc1nc2ccccc2s1	-1	1	6	1	52*
CC1=Nn2c(nnc2-c2cc(-c3ccccc3)n[nH]2)SC1	3	·	13	13	18
SMILES	Mtb FBA inh	Mtb hypoxia inh	Mtb bLac sens	GDH-TPI counter	DUSP3 inh
CNC(=O)/C(C#N)=C/c1ccc(OCCOc2ccccc2)cc1	0	15	58	40*	-4
CCCOc1cccc(C(=O)Nc2cccc(NC(=O)c3ccco3)c2)c1	-2	·	21	6	22
Cc1occc1C(=O)N/N=C/C=C/c1ccc(N(C)C)cc1	0	·	-3	26	50
O=C(NCCCn1ccnc1)c1cccc(Br)c1	1	5	-1	-1	53*
C(=N\n1cncn1)/c1ccc(N2CCOCC2)cc1	-3	·	-1	46*	4
Cc1ccc(C(=O)NN=Cc2cccc(OC(=O)/C=C/c3ccco3)c2)cn1	·	-7	·	·	·
COc1cccc(NC(=O)CCC2CCN(Cc3nccs3)CC2)c1	0	2	-10	4	52*
COc1ccc(-c2nc3c(=O)n(C)c(=O)[nH]c3n2CCc2ccccc2)cc1	184*	·	-4	8	8
